IL1B secr inh: blocks inflammasome-driven IL-1 beta release; THP-1 LPS/ATP IL-1B secretion, AlphaLISA, 16 h; active compounds read low; 360,000 compounds, 4.7% hits; AID 743279; activity change, % at 57.5 µM; in the data active means activity change below about -50%; inconclusive means mostly about -30% to -49%
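Secreted IL-1B measured by AlphaLISA bead assay after 16 h compound exposure of THP-1 cells; compounds (final up to 57.5 uM) added 1 h before LPS (250 ng/mL) and ATP (1.25 mM) stimulation; lower signal means less secretion.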
ELG1 DNA repair: ELG1-dependent DNA repair inhibition; HEK293T ELG1-luciferase reporter, luminescence, 16 h; DNA damage induced by 5-fluorouridine; Potency, µM (highest dose often 46.1 µM), most hits filed as inhibitors; 330,000 compounds, 2.3% hits; AID 504467; further: nearly all actives have a fitted effect of over 55% in size
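In this reporter screen, reduction of luminescence relative to DMSO vehicle indicated activity. Compounds and 5-fluorouridine were added together to 2,000 cells per well, incubated for 16 hr at 37 °C, then developed with ONE-Glo.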
TDP1 cell noCPT: qHTS for Inhibitors of human tyrosyl-DNA phosphodiesterase 1 (TDP1): qHTS in cells in absence of CPT; DT40 Tdp1-/- hTDP1 cells, no CPT, ATP luminescence, 48 h; Potency, µM (highest dose often 46.2 µM), usual class: inhibitors; 420,000 compounds, 15% hits; AID 686978, 2013; further: nearly all actives have a fitted effect of over 55% in size
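Chicken DT40 Tdp1-/- cells stably complemented with human TDP1 were seeded at 400 cells/well with DMSO in place of 20 nM camptothecin. After compound pinning, cells grew at least 48 hr at 37 °C; viability read by CellTiter-Glo luminescence.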
HT1080-NT tox: kills 2HG-producing HT-1080-NT fibrosarcoma cells | AID 686970 | 360,000 compounds, 1.6% hits | Potency, µM (titrated, usually from 46.1 µM), actives largely listed as cytotoxic | HT-1080-NT fibrosarcoma viability, CellTiter-Glo ATP luminescence, 48 h;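 further: NT is the 2HG producing partner of a matched IDH1 knockdown line; nearly all actives have a fitted effect of over 55% in size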
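HT-1080-NT; 750 cells/well; 5% FBS RPMI; 48 h compound, 37 degrees C; CellTiter-Glo luminescence; curve fitting and curve-class assignment.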
HT1080 IDH1KD tx: HT-1080 IDH1 knockdown cell toxicity (counter line); HT-1080 IDH1 knockdown viability, ATP luminescence, 48 h; Potency, µM (doses to about 46.1 µM), hits mostly cytotoxic; 360,000 compounds, 2% hits
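In this qHTS, HT-1080 cells depleted of IDH1 are exposed for 48 h at 37 °C to compound titrations. Toxicity is scored from CellTiter-Glo luminescence, with DMSO as full viability and medium alone as none.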
TDP1 cell CPT: growth inhibition of DT40 Tdp1-/-;hTDP1 cells with camptothecin (screen for TDP1 inhibitors); 420,000 compounds, 12% hits; Potency, µM (top dose mostly 46.2 µM), actives largely listed as inhibitors; chicken DT40 Tdp1-/-;hTDP1 cells + 20 nM CPT, ATP luminescence, 48 h; AID 686979; further: nearly all actives have a fitted effect of over 55% in size
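Chicken DT40 Tdp1-/- cells complemented with human TDP1, 400 cells/well, exposed to compounds plus 20 nM camptothecin for at least 48 h at 37 C; viability read as ATP content by CellTiter-Glo luminescence.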
A number is an active result; - = inactive; ? = inconclusive; . = no result given; ! = not active in a repeat; [ ] = remark or other dose. Most compounds without a hit are left out; they make up all but 19% or so of the library. Unless noted, the call rests on the fitted dose curve; in most records, active means well fitted curve in the direction sought with a large enough effect; inconclusive means small, poorly fitted or top-dose-only effect, or another doubt; inactive means no such curve, though single readings can be large; an effect the other way counts as inactive or inconclusive.

SMILES	IL1B secr inh	ELG1 DNA repair	TDP1 cell noCPT	HT1080-NT tox	HT1080 IDH1KD tx	TDP1 cell CPT
CN1C(=O)C2C[C@@]3(Br)c4ccccc4N(OOSc4ccccc4)[C@H]3N2C(=O)[C@@H]1Cc1ccccc1 (some centres not stated)	-	.	?	-	-	?
COc1ccc(NC(=O)c2cn(CCC#N)nc2-c2cccc([N+](=O)[O-])c2)cc1	-	-	-	-	-	-
C=C1CCC(O)C/C1=C\C=C1/CCCC2(C)C1CCC2C(C)CCCC(C)C (configuration not stated)	.	.	26.6µM	.	.	23.7µM
O=C(Cn1nc(-c2ccccc2)ccc1=O)N1CCC2(CC1)OCCO2	-	-	-	-	-	-
Cc1cc(C(=O)OCC(=O)NC(=O)c2cccn2C)c2ccccc2n1	-	?	-	-	-	-
O=C(NN=Cc1ccc(N(CCCl)CCCl)cc1)c1cccc([N+](=O)[O-])c1	-	.	?	-	?	?
O=C(COc1cccc(C(F)(F)F)c1)Nc1ccc(S(=O)(=O)N2CCCC2)cc1	-	?	?	-[9.24 µM]	?	23µM
O=C1NC(=S)NC(=O)C1Cc1ccccc1O	-	.	-	-	-	-
COc1cccc(C(=O)N2CCC3(CC2)OCCO3)c1	-	-	-	-	-	-
Cc1cccc(-n2c(-c3ccc([N+](=O)[O-])cc3)nc3ccccc3c2=O)c1	-	-	8.2µM	-	-	?
CCN(CC)N=O	-96.7	-	-	-	-	-
O=c1[nH]c2ccccc2n1C1CCN(C(c2cc3ccccc3o2)c2nnnn2-c2ccc3c(c2)OCCO3)CC1 (configuration not stated)	?	.	14.6µM	?	18.4µM	?
COC(=O)[C@]1(C)N[C@H](CN(C)S(=O)(=O)c2ccc(-c3ccccc3)cc2)[C@@H]2C(=O)N(Cc3ccccc3)C(=O)[C@@H]21	-	?	?	-	-	?
COc1ccc([C@H]2C[C@@H](O)[C@H](n3cc(COC(=O)c4ccccc4)nn3)CN2Cc2cccs2)cc1	-	.	-	-	-	-
Cn1c(=O)oc2cc(S(=O)(=O)NCCN3CCN(c4ccccc4)CC3)ccc21	-	-	-	-	-	?
C#CCN1C(=O)C2(C(C#N)=C(N)OC(C)=C2C(=O)OCc2ccccc2)c2ccccc21 (configuration not stated)	-	?	23.1µM	-	-	?
c1ccc(N2CCC3(CCNCC3)CC2)cc1	.	.	18µM	.	.	-
Cc1cccc(C)c1NC(=O)CN1CCCC1=O	.	.	-	.	.	-
CN1CCC2(CC1)c1ccccc1-c1ccccc12	-67.1	.	14.6µM	-	-	?
CC(Oc1ccc(Cl)cc1Cl)C(=O)Nc1ccc(S(=O)(=O)Nc2cnc3ccccc3n2)cc1 (configuration not stated)	-	-	25.9µM	-	-	?
Oc1ccc2c3c1O[C@H]1c4oc5ccccc5c4C[C@]4(O)[C@H](C2)N(CC2CC2)CC[C@@]314	.	.	-	.	.	-
CCOP(=O)(OCC)c1nc(-c2ccccc2)oc1NCc1ccccc1	-	?	?	-	-	?
CS(=O)(=O)c1ccc(C2=C(CNC(=O)c3ccc([N+](=O)[O-])cc3)[C@H]3CC[C@@H](C2)N3CCOc2ccccc2)cc1	-	.	14.6µM	-	-	?
Clc1ccc(CSC(Cn2ccnc2)c2ccc(Cl)cc2Cl)cc1 (configuration not stated)	-	-	18µM	?	?	?
CN1C(=O)C(=Cc2ccc(Sc3ccccc3)o2)C(=O)N(C)C1=O	-	-	?	-	-	?
SMILES	IL1B secr inh	ELG1 DNA repair	TDP1 cell noCPT	HT1080-NT tox	HT1080 IDH1KD tx	TDP1 cell CPT
Cc1ccc(C)c(N2CCN(c3ncnc4onc(C)c34)CC2)c1	.	.	13µM	.	.	?
COc1ccc(/C=C/C2=CCN(C)CC2)cc1	-	?	-	-	-	-
Oc1ccccc1-c1ccccc1	.	.	-	.	.	-
CN(C)C1C(=O)C(C(N)=O)=C(O)[C@@]2(O)C(=O)C3=C(O)c4c(O)ccc(Cl)c4[C@](C)(O)C3CC12 (some centres not stated)	.	.	18.4µM	.	.	16.4µM
CCCCN1CCS(=O)(=O)N(Cc2ccccc2Br)CC(C(=O)OC)C1 (configuration not stated)	-	?	?	-	-	?
CCOC(=O)n1c(=O)oc2ccc(Cl)cc21	-	-	-	-	?	-
C#CCOC(C(=O)OCCN(C)C)(c1ccccc1)c1ccccc1	.	.	11.9µM	.	.	21.1µM
Cc1cc(C)cc(NC(=O)Cn2c(=O)oc3cc(S(=O)(=O)N4CC(C)CC(C)C4)ccc32)c1 (configuration not stated)	-	?	?	?	?	?
COc1ccc(-n2c(/C=C3/C(=O)Nc4ccccc43)nc3ccccc3c2=O)cc1	-	-	?	-	-	-
CC1CCC2[C@@H](C)C(=O)OC3O[C@]4(C)CCC1C32OO4 (some centres not stated)	-	.	7.31µM	-	-	?
Cc1ccc(/C=C/C(=O)C2C(=O)c3ccccc3C2=O)cc1	-	?	?	-	-	16.4µM
COc1ccc([C@@H](O)[C@@H](N)c2ccccc2)cc1	-	.	-	-	-	-
COC(=O)C1=C(c2ccc(F)cc2OCc2ccccc2)C[C@@H]2CC[C@H]1N2C(=O)N1CCC(O)(c2ccc(Cl)cc2)CC1	-52.8	?	23.1µM	-	-	?
Cc1cc(OCC(=O)N2CCC(C(N)=O)CC2)c2c3c(c(=O)oc2c1)CCCC3	-	-	-	-	-	23µM
CCN1CCCC(OC(=O)C(c2ccccc2)c2ccccc2)C1 (configuration not stated)	-	-	?	-	-	?
COc1ccc(C(=O)C2CN(C)CC2c2ccc(Cl)cc2)cc1 (configuration not stated)	?	-	?	-	-	18.4µM
COC(=O)[C@@]1(C)[C@H]2C(=O)N(Cc3ccccc3)C(=O)[C@H]2[C@H]2CN=C(SCc3ccc(Cl)cc3)N21	-	-	?	-	-	?
COc1ccc(OC)c(N=Cc2c(O)[nH]c(=O)[nH]c2=O)c1	-	-	-	-	-	-
CCOP(=O)(OCC)C(NC(=O)Nc1ccc(Cl)c(Cl)c1)c1ccccc1 (configuration not stated)	-	-	16.4µM	?	?	?
CC1CCC2C(C)C(=O)OC3OC4(C)CCC1C32OO4 (configuration not stated)	-	-	0.841µM!	-	-	?
O=C(CCS(=O)(=O)c1ccc(Cl)cc1)Nc1cccc(S(=O)(=O)N2CCCCCC2)c1	-	.	?	-	-	?

Source: PubChem BioAssay (National Center for Advancing Translational Sciences (NCATS))
